Where a name gives a salt, the structure may show the parent alone. ± gives the standard deviation of the averaged measurements.
Assays:
DLD1 [1] = experiment: cell viability (CellTiter-Glo) relative to plate median (fraction of plate median); higher = more viable cells; conditions: 10 µM, treatment time 24 h
How it was run: (§1)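 Values are the mean of two independent replicates of luminescence normalised to the plate median with webcellHTS2, using the additive method without log transformation. They come from colorectal cancer cell lines stably transduced with lentiviral TCF/Wnt firefly luciferase reporters (7TFP or TCF4/Wnt), seeded in 384-well plates. After 24 h the cells got kinase inhibitor library compounds at a final 10 µM for 24 h, and parallel plates were read for firefly luciferase or CellTiterGlo on a Tecan F500.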

HCT116 [2] = experiment: as above; conditions: 10 µM; treatment time 24 h; reporter: TCF4/Wnt
How it was run: as §1

SW480 [3] = experiment: as above; conditions: 10 µM; treatment time 24 h; reporter: 7TFP
How it was run: as §1

DLD1 [4] = experiment: TCF/Wnt firefly luciferase reporter signal relative to plate median (fraction of plate median); higher = higher Wnt reporter signal; conditions: 10 µM, treatment time 24 h
How it was run: as §1

HCT116 [5] = experiment: as above; conditions: 10 µM; treatment time 24 h; reporter: TCF4/Wnt
How it was run: as §1

SW480 [6] = experiment: as above; conditions: 10 µM; treatment time 24 h; reporter: 7TFP
How it was run: as §1

CCc1cnn2c(NCc3ccc[n+]([O-])c3)cc(N3CCCC[C@H]3CCO)nc12
cell viability (DLD1 [1]; reporter: 7TFP): 0.985 ± 0.13
cell viability (DLD1 [1]; reporter: TCF4/Wnt): 1.06 ± 0.021
cell viability (HCT116 [2]): 0.809 ± 0.27
cell viability (SW480 [3]): 1.34 ± 0.042
TCF/Wnt firefly luciferase reporter signal (DLD1 [4]; reporter: 7TFP): 0.462 ± 0.029
TCF/Wnt firefly luciferase reporter signal (DLD1 [4]; reporter: TCF4/Wnt): 0.304 ± 0.03
TCF/Wnt firefly luciferase reporter signal (HCT116 [5]): 0.128 ± 0.063
TCF/Wnt firefly luciferase reporter signal (SW480 [6]): 0.61 ± 0.33

N=C(N)NC(=N)NCCc1ccccc1 [Phenformin hydrochloride]
cell viability (DLD1 [1]; reporter: 7TFP): 1.185 ± 0.0071
cell viability (DLD1 [1]; reporter: TCF4/Wnt): 1.06 ± 0.057
cell viability (HCT116 [2]): 1.21 ± 0.18
cell viability (SW480 [3]): 0.923 ± 0.086
TCF/Wnt firefly luciferase reporter signal (DLD1 [4]; reporter: 7TFP): 1.26 ± 0.12
TCF/Wnt firefly luciferase reporter signal (DLD1 [4]; reporter: TCF4/Wnt): 1.21 ± 0.27
TCF/Wnt firefly luciferase reporter signal (HCT116 [5]): 1.3 ± 0.51
TCF/Wnt firefly luciferase reporter signal (SW480 [6]): 1.17 ± 0.21

O=C1NC(=O)C(c2ccccc2[N+](=O)[O-])=C1Nc1ccc(O)c(Cl)c1
cell viability (DLD1 [1]; reporter: 7TFP): 1.13 ± 0.2
cell viability (DLD1 [1]; reporter: TCF4/Wnt): 1.07 ± 0.035
cell viability (HCT116 [2]): 1.06 ± 0.05
cell viability (SW480 [3]): 0.859 ± 0.072
TCF/Wnt firefly luciferase reporter signal (DLD1 [4]; reporter: 7TFP): 1.63 ± 0.24
TCF/Wnt firefly luciferase reporter signal (DLD1 [4]; reporter: TCF4/Wnt): 1.85 ± 0.45
TCF/Wnt firefly luciferase reporter signal (HCT116 [5]): 2.56 ± 0.96
TCF/Wnt firefly luciferase reporter signal (SW480 [6]): 1.07 ± 0.12

CCS(=O)(=O)N1CC(CC#N)(n2cc(-c3ncnc4[nH]ccc34)cn2)C1
cell viability (DLD1 [1]; reporter: 7TFP): 1.025 ± 0.0071
cell viability (DLD1 [1]; reporter: TCF4/Wnt): 1.02 ± 0.021
cell viability (HCT116 [2]): 1.22 ± 0.092
cell viability (SW480 [3]): 0.943 ± 0.0014
TCF/Wnt firefly luciferase reporter signal (DLD1 [4]; reporter: 7TFP): 1.09 ± 0.16
TCF/Wnt firefly luciferase reporter signal (DLD1 [4]; reporter: TCF4/Wnt): 0.764 ± 0.18
TCF/Wnt firefly luciferase reporter signal (HCT116 [5]): 0.974 ± 0.11
TCF/Wnt firefly luciferase reporter signal (SW480 [6]): 0.985 ± 0.021

O=C1NC(=O)[C@@H](c2cn3c4c(cccc24)CCC3)[C@@H]1c1c[nH]c2ccccc12 [ARQ 197 (Tivantinib)]
cell viability (DLD1 [1]; reporter: 7TFP): 0.995 ± 0.18
cell viability (DLD1 [1]; reporter: TCF4/Wnt): 1.01 ± 0.017
cell viability (HCT116 [2]): 0.593 ± 0.15
cell viability (SW480 [3]): 1.07 ± 0.014
TCF/Wnt firefly luciferase reporter signal (DLD1 [4]; reporter: 7TFP): 0.632 ± 0.25
TCF/Wnt firefly luciferase reporter signal (DLD1 [4]; reporter: TCF4/Wnt): 0.788 ± 0.31
TCF/Wnt firefly luciferase reporter signal (HCT116 [5]): 0.241 ± 0.028
TCF/Wnt firefly luciferase reporter signal (SW480 [6]): 0.701 ± 0.043

COc1cc(Nc2ncc(F)c(Nc3ccc4c(n3)NC(=O)C(C)(C)O4)n2)cc(OC)c1OC
cell viability (DLD1 [1]; reporter: 7TFP): 1.1 ± 0.17
cell viability (DLD1 [1]; reporter: TCF4/Wnt): 0.982 ± 0.054
cell viability (HCT116 [2]): 1.11 ± 0.12
cell viability (SW480 [3]): 1.01 ± 0.037
TCF/Wnt firefly luciferase reporter signal (DLD1 [4]; reporter: 7TFP): 1.05 ± 0.13
TCF/Wnt firefly luciferase reporter signal (DLD1 [4]; reporter: TCF4/Wnt): 0.941 ± 0.044
TCF/Wnt firefly luciferase reporter signal (HCT116 [5]): 1.24 ± 0.2
TCF/Wnt firefly luciferase reporter signal (SW480 [6]): 0.914 ± 0.57

COCC(=O)NC/C=C/c1ccc2ncnc(Nc3ccc(Oc4ccc(C)nc4)c(C)c3)c2c1
cell viability (DLD1 [1]; reporter: 7TFP): 0.964 ± 0.14
cell viability (DLD1 [1]; reporter: TCF4/Wnt): 1.035 ± 0.0071
cell viability (HCT116 [2]): 1.06 ± 0.014
cell viability (SW480 [3]): 0.952 ± 0.059
TCF/Wnt firefly luciferase reporter signal (DLD1 [4]; reporter: 7TFP): 1.18 ± 0.064
TCF/Wnt firefly luciferase reporter signal (DLD1 [4]; reporter: TCF4/Wnt): 1.19 ± 0.17
TCF/Wnt firefly luciferase reporter signal (HCT116 [5]): 0.786 ± 0.27
TCF/Wnt firefly luciferase reporter signal (SW480 [6]): 0.927 ± 0.43

N#CC[C@H](C1CCCC1)n1cc(-c2ncnc3[nH]ccc23)cn1
cell viability (DLD1 [1]; reporter: 7TFP): 1.115 ± 0.0071
cell viability (DLD1 [1]; reporter: TCF4/Wnt): 1.13 ± 0.057
cell viability (HCT116 [2]): 1.09
cell viability (SW480 [3]): 0.9755 ± 0.0021
TCF/Wnt firefly luciferase reporter signal (DLD1 [4]; reporter: 7TFP): 1.05 ± 0.15
TCF/Wnt firefly luciferase reporter signal (DLD1 [4]; reporter: TCF4/Wnt): 1.025 ± 0.0071
TCF/Wnt firefly luciferase reporter signal (HCT116 [5]): 1.13 ± 0.042
TCF/Wnt firefly luciferase reporter signal (SW480 [6]): 1.09 ± 0.042

C=CC(=O)Nc1cccc(Oc2nc(Nc3ccc(N4CCN(C)CC4)cc3)ncc2Cl)c1
cell viability (DLD1 [1]; reporter: 7TFP): 0.968 ± 0.045
cell viability (DLD1 [1]; reporter: TCF4/Wnt): 1.045 ± 0.0071
cell viability (HCT116 [2]): 0.894 ± 0.16
cell viability (SW480 [3]): 1.07 ± 0.085
TCF/Wnt firefly luciferase reporter signal (DLD1 [4]; reporter: 7TFP): 0.79 ± 0.067
TCF/Wnt firefly luciferase reporter signal (DLD1 [4]; reporter: TCF4/Wnt): 0.969 ± 0.12
TCF/Wnt firefly luciferase reporter signal (HCT116 [5]): 1.18 ± 0.42
TCF/Wnt firefly luciferase reporter signal (SW480 [6]): 0.834 ± 0.39

Cc1cc(CN2CCN(c3c(Br)cnc4nc(-c5ccc(N6CCN(C)CC6)cc5)[nH]c34)CC2)no1
cell viability (DLD1 [1]; reporter: 7TFP): 1.09 ± 0.23
cell viability (DLD1 [1]; reporter: TCF4/Wnt): 1.01 ± 0.021
cell viability (HCT116 [2]): 1.04 ± 0.014
cell viability (SW480 [3]): 1.08 ± 0.057
TCF/Wnt firefly luciferase reporter signal (DLD1 [4]; reporter: 7TFP): 1.42 ± 0.15
TCF/Wnt firefly luciferase reporter signal (DLD1 [4]; reporter: TCF4/Wnt): 1.49 ± 0.18
TCF/Wnt firefly luciferase reporter signal (HCT116 [5]): 1.72 ± 0.46
TCF/Wnt firefly luciferase reporter signal (SW480 [6]): 1.34 ± 0.4

COc1cc(N2CCC(N3CCN(C)CC3)CC2)ccc1Nc1ncc(Cl)c(Nc2ccccc2S(=O)(=O)C(C)C)n1
cell viability (DLD1 [1]; reporter: 7TFP): 0.799 ± 0.069
cell viability (DLD1 [1]; reporter: TCF4/Wnt): 0.884 ± 0.0071
cell viability (HCT116 [2]): 0.733 ± 0.057
cell viability (SW480 [3]): 0.923 ± 0.054
TCF/Wnt firefly luciferase reporter signal (DLD1 [4]; reporter: 7TFP): 0.909 ± 0.21
TCF/Wnt firefly luciferase reporter signal (DLD1 [4]; reporter: TCF4/Wnt): 1.14 ± 0.035
TCF/Wnt firefly luciferase reporter signal (HCT116 [5]): 1.2 ± 0.12
TCF/Wnt firefly luciferase reporter signal (SW480 [6]): 0.767 ± 0.057

Reference: the supplement of paper PMC6522484
